Experimental data: ChEMBL document CHEMBL1201862, “PubChem BioAssay data set” (2004)
Values joined by “and” are separate entries in the source; they are usually repeats but may differ in a detail not shown here. Identical values can stand only once. About 140 (9.3%) of roughly 1,500 compounds were called active. No rule for the calls is given here. Only a selection was taken, and actives are over-represented in it overall.

Assay: AlphaScreen signal interference with preloaded methylated product, dose response, artefact control for NSD2 inhibitor project, biochemical, cherry-picked samples (AID 1053174);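 also: actives lower the AlphaScreen signal from the preloaded product and count as artifacts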

AbsAC35, active:
O=C(CN1CCN(S(=O)(=O)c2ccc(Cl)cc2)CC1)c1ccc(O)c(O)c1 14.7 µM
Nc1ccc(Nc2ccccc2)c(S(=O)(=O)O)c1 31.6 µM
COc1ccccc1-c1nnc2n1N=C(c1ccc(O)c(O)c1)CS2 18.5 µM
COc1ccc(S(=O)(=O)N2CCN(CC(=O)c3ccc(O)c(O)c3)CC2)cc1 12.5 µM
CCCn1nc([N+](=O)[O-])c(C(C#N)c2nc3ccccc3s2)c(Cl)c1=O (stereo not given) 13.4 µM
O=C(Cc1nnc(NC(=O)c2ccccc2)s1)N/N=C\c1ccc(O)c(O)c1 10.6 µM
CC1CCCC(C)N1/N=C/c1ccc(O)c(O)c1 (stereo not given) 10.9 µM
O=[N+]([O-])c1ccc(N2CCCC2)cc1N1CCCC1 18.9 µM
O=C(O)CCNc1ccc(NCCC(=O)O)c2c1C(=O)c1ccccc1C2=O 11.8 µM
O=[N+]([O-])c1ccccc1/C=C\C=N\N1CCN(c2ccccc2)CC1 17.5 µM
O=C1/C(=C\c2cccc(O)c2O)SC(=S)N1Cc1ccccc1 14.9 µM
O=C1NC(=O)/C(=C\c2ccc(O)cc2O)S1 18.9 µM
CCN1/C(=C/c2ccc3cc(C)ccc3[n+]2CC)Sc2cc(C)c(C)cc21 19.3 µM and 11.4 µM
Cc1[nH]c(O)nc1C(=O)CCCCC(=O)OCC(=O)Nc1ccccn1 11.4 µM
CC(C)(C)c1ccc(S(=O)(=O)/N=C2\C=C(NS(=O)(=O)c3ccccc3)C(=O)c3ccccc32)cc1 13 µM
CC1COCC(C)N1C1=C(Cl)C(=O)c2ccccc2C1=O (stereo not given) 12.2 µM
CC1=NN(c2ccccc2)C(=O)C1/C=C1\NC(=S)NC1=O (stereo not given) 28.8 µM
CCn1nc([N+](=O)[O-])c(C(C#N)c2nc3cc(C(F)(F)F)ccc3s2)c(Cl)c1=O (stereo not given) 22.2 µM
O=C(COC(=O)c1ccccc1)Nc1ncc([N+](=O)[O-])s1 21.8 µM
O=C(O)CCCNc1cc(N2CCN(C(=O)c3ccco3)CC2)c2noc3c2c1C(=O)c1ccccc1-3 11.2 µM
O=S(=O)(O)c1cc(Cl)cc(N=Nc2ccc(O)cc2O)c1O 14.5 µM
Cc1cc(C=O)c(C)n1-c1ccc(N2CCCCC2)c([N+](=O)[O-])c1 17.3 µM
O=C1N=C(Nc2ccccc2Cl)S/C1=C\c1cccc([N+](=O)[O-])c1O 17.4 µM
CN(C=[N+](C)C)c1cccc2c1C(=O)c1ccccc1C2=O 15.2 µM
Cc1ccc(S(=O)(=O)/N=C2\C=C(Nc3cccc(C(=O)O)c3)C(=O)c3ccccc32)c(C)c1 11.5 µM
Cc1ccc(C)c(S(=O)(=O)/N=C2\C=C(NS(=O)(=O)c3ccccc3)C(=O)c3ccccc32)c1 11.3 µM
COCC/N=c1\scc(-c2ccco2)n1/N=C/c1ccc(O)c(O)c1O 11.7 µM
CC(C)c1ccc(S(=O)(=O)/N=C2\C=C(NS(=O)(=O)c3ccccc3)C(=O)c3ccccc32)cc1 11.3 µM
CC(=O)c1ccc2c(c1)C1C=CCC1C(C(=O)O)N2 (stereo not given) 13.9 µM
CCN(CC)c1ccc2c(-c3ccc(S(=O)(=O)O)cc3S(=O)(=O)[O-])c3ccc(=[N+](CC)CC)cc-3oc2c1 14.9 µM
N#C/C(=C/c1ccc(O)c(O)c1)C(=O)NCc1ccc(Cl)cc1 14.6 µM
CCS(=O)(=O)C1=NN2C(=N)/C(=C\c3ccc(SCc4ccco4)o3)C(=O)N=C2S1 18.7 µM
Cc1ccc(-n2[nH]c(C)c(/C=N/Nc3ccc([N+](=O)[O-])cc3[N+](=O)[O-])c2=O)cc1C 13.4 µM
N#C/C(=C/c1ccc(O)c(O)c1)c1nc2ccccc2[nH]1 15 µM
CCN(c1ccccc1)S(=O)(=O)c1cc(C(=O)O)ccc1C 17.7 µM
CC(C)c1ccc(S(=O)(=O)N2CCN(CC(=O)c3ccc(O)c(O)c3)CC2)cc1 14.6 µM
N=C1/C(=C/c2ccc(O)c(O)c2)C(=O)N=C2SC(CC(=O)N3CCCC3)=NN12 10.6 µM
Cc1cc2c(=Cc3ccc(N(C)C)cc3)c3ccccc3n2[n+]1C 14.4 µM
Cc1ccccc1NC1=C/C(=N\S(=O)(=O)c2ccc(C(=O)O)cc2)c2ccccc2C1=O 11.8 µM
CSc1ccc(/C=N/Nc2cccc(C(=O)O)c2)cc1 12 µM
NCCc1c(-c2ccccc2)n(-c2ccccc2)c2ccccc12 18.5 µM
Cc1ccc2[nH]c(/C(C#N)=C/c3ccc(O)c(O)c3)nc2c1 22.9 µM
COc1cccc2c(SCC(=O)N/N=C/c3ccc(O)c(O)c3)cc(C)nc12 12.7 µM
O=C(Oc1ccccc1)c1cc(O)c(O)c(O)c1 17.2 µM
COc1cc(OC)c(OC)cc1CCC(C)NCCC(c1ccccc1)c1ccccc1 (stereo not given) 11.1 µM
O=C(O)c1ccccc1N=N/C(=N/Nc1cc(S(=O)(=O)O)ccc1O)c1ccccc1 13.7 µM
O=S(=O)(O)c1cc(O)c(N=Nc2ccc(O)cc2O)c2ccccc12 12.8 µM
Cc1ccc(NC(=O)CCCCCC2NC(=O)NC2C)cc1 (stereo not given) 13.9 µM
CCc1ccc(S(=O)(=O)/N=C2\C=C(NS(=O)(=O)c3ccccc3)C(=O)c3ccccc32)cc1 15.7 µM
Cc1cccc(C)c1N=Nc1c(C)cc(O)cc1C 20.6 µM
CN(C)c1ccc(CNCCC(Cc2ccccc2)c2ccco2)cc1 (stereo not given) 16.6 µM
CCN(CC)c1ccc(/C=C/c2ccc3ccc(OC)cc3[n+]2CC)cc1 11.4 µM
CC1=C/C(=C\c2ccc(Br)o2)C(=O)O1 25.7 µM
CN(C)C=O.O=C(O)c1ccccc1NS(=O)(=O)c1ccc(N/N=C/c2ccc(O)c(O)c2)c([N+](=O)[O-])c1 10.8 µM
O=C(/C=C/c1ccc(O)c(O)c1)c1ccccc1O 20.7 µM
